# HUVEC tox TNFa: cytotoxicity in TNFa-stimulated HUVEC, primary screen, cytotoxicity control for VCAM1 expression modulator project, imaging, Hoechst nuclei count; actives 0.17% (n = 93,000); AID 848, 2007; HUVEC TNFalpha-stimulated, Hoechst cell count; cell count reduction, % at 2 µM;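 active = cell count reduction exceeding the screen mean by over 5 SD, scaled to untreated wells per plate, cut at about 78% in these data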;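 also: cells counted after 24 h of TNF alpha exposure following the 1 h pretreatment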
# cytoskel mod: modifiers of F-actin cytoskeleton organization, primary screen, imaging, HUVEC, phalloidin staining, high-content imaging | actives 0.18% (n = 91,000) | HUVEC TNFa F-actin phalloidin imaging | inhibition, % at 2 µM | AID 836, 2007;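 active = inhibition above the batch mean plus 3 SD and confirmed as a hit by visual image inspection, cut at about 30% in these data, passing the limit was not always enough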
# VCAM1 TNFa inh: inhibitors of TNFa-induced VCAM1 expression, primary screen, imaging, HUVEC, TNFa stimulus, immunofluorescence; HUVEC TNFa-induced VCAM-1 immunofluorescence, high-content imaging; inhibition, % at 2 µM; actives 0.48% (n = 95,000); AID 802, 2007;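 active = inhibition above the batch mean plus 3 SD, with images confirmed as a hit by eye, cut at about 37% in these data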;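 also: 0% = TNF-stimulated DMSO wells and 100% = unstimulated control wells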
# E-sel TNF inh: E-selectin induction blockers in HUVEC – imaging, immunofluorescence, high content, primary screen; inhibition, % at 2 µM; AID 1246, 2008; actives 0.71% (n = 120,000); HUVEC TNFa-induced E-selectin immunofluorescence;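 active = inhibition above the batch mean plus 3 SD, and confirmed as a hit on visual image review, cut at about 43% in these data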;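 also: 0% = TNF-stimulated DMSO wells and 100% = unstimulated control wells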
# * hit, by the source's call; . = no result shown. An excerpt weighted towards active compounds, which were near 1.1% of everything screened.
SMILES,HUVEC tox TNFa,cytoskel mod,VCAM1 TNFa inh,E-sel TNF inh
O=C(Nc1ccccc1N1CCOCC1)c1ccc(Cl)nc1,.,.,.,88*
OC(c1ccc2c(c1)OCO2)c1nccc2ccccc12 (centres undefined),-3,17,4,72*
Cc1ccc(Nc2nc(CSc3nnnn3C)cs2)cc1,-25,23,96*,15
O=C(CS(=O)(=O)c1c[nH]c2ccccc12)N1CCCCCC1,.,.,.,-10
O=C(C1CCC1)N1CCc2cc(S(=O)(=O)Nc3ccc4c(c3)OCCO4)ccc21,63,-34,83*,1
Brc1ccc(C2=CC(c3cccs3)n3ncnc3N2)cc1 (centres undefined),15,-1,4,100*
NC(=S)N/N=C/c1ccc(-c2ccc(Cl)c(Cl)c2)o1,8,-5,68*,-1
Cc1ccc(S(=O)(=O)N2CCC(C(=O)NNC(=O)c3cccnc3)CC2)cc1,.,.,.,11
CC(C)(C)C1=CC(=O)C(=O)C(C(C)(C)C)=C1,.,.,.,89*
Cc1cc(Br)ccc1OCCCCN1CCC(C)CC1,.,.,.,-18
Cc1nnc(SCC(=O)N2CC(=O)Nc3ccccc32)n1C,-6,2,-6,64*
Cc1noc(C)c1COC(=O)Cc1ccc(Br)cc1,.,.,.,-48
CCCn1c(SCC(=O)N2CCCC(C)C2)nnc1-c1cccnc1 (centres undefined),.,.,.,6
CCC(=O)c1ccc(OCC(=O)OCC(=O)Nc2sccc2C(N)=O)cc1,.,.,.,-4
C/C(=N\NC(=O)C1(C)CC1(Br)Br)c1ccc(NC(=O)C2CCC2)cc1 (centres undefined),.,.,.,7
O=C(CCCCCN1C(=O)c2ccccc2C1=O)Nc1ccccc1,-24,-2,9,-1
OC(c1ccccn1)c1c[nH]c2ccccc12 (centres undefined),-13,67*,5,4
O=C(CCC(=O)NC1CCCCC1)N/N=C/c1ccncc1,.,.,.,-8
O=C(Nc1ccccc1)N1CCC(c2ccccc2)C1 (centres undefined),-16,65*,7,21
CC1CCN(S(=O)(=O)c2ccc(NC(=O)CSc3ncccc3C(=O)O)cc2)CC1,.,.,.,62*
CCC(=O)Nc1cccc(NC(=O)c2ccc(C)cc2Cl)c1,.,.,.,-19
O=C(O)Cc1ccc(NC(=O)C2CC=CCC2C(=O)O)cc1 (centres undefined),57,-15,55*,10
Cc1nn(CC(=O)Nc2ccc(C(=O)N(C)C)cc2)c(=O)c2ccccc12,-14,34*,-4,10
COc1cccc(NC(=O)CSC2=C(C#N)C(c3ccco3)C3=C(CCCC3=O)N2)c1 (centres undefined),36,-7,-5,.
O=C(c1ccccc1)N1CCN(c2ccccc2F)CC1,10,3,0,71*
SMILES,HUVEC tox TNFa,cytoskel mod,VCAM1 TNFa inh,E-sel TNF inh
CCOC(=O)c1c(C)c(C(=O)O)n(C)c1C,-28,76*,-3,.
O=C(CSc1ccccc1)NCCCc1ccccc1,.,.,.,-72
O=S1(=O)C=CC(N2CCOCC2)C1 (centres undefined),4,-13,0,.
CCOC(=O)c1ccc(NC(=O)CCNc2c(N3CCCC3)c(=O)c2=O)cc1,-1,-14,70*,3
O=C1NCCCc2c1oc1cc(Br)c(O)c(Br)c21,.,.,.,97*
COc1cc(-c2nnc3n2N=C(c2ccccc2)CS3)cc(OC)c1OC,-2,-41,54*,-50
O=C(O)c1ccc(-c2ccc(Cl)cc2Cl)o1,0,-15,-18,61*
O=C(NC1CCCCC1)C(c1cccs1)N(Cc1cccs1)C(=O)c1ccco1 (centres undefined),-7,43,-5,36
CCOC(=O)/C(=N/O)C1=NC(C)(C)Cc2cc(C)c(C)cc21,.,.,.,2
CCC(C)(C)n1nnnc1C(c1ccc(OC)c(OC)c1)N1CCN(c2cccc(OC)c2)CC1 (centres undefined),-22,15,10,19
COCCOC(=O)c1[nH]c2c(c1C)C(=O)CC(c1ccc(F)cc1)C2 (centres undefined),-23,4,20,.
O=C(CN1C(=O)C2CCc3[nH]c4ccccc4c3C2C1=O)N1CCCC1 (centres undefined),86*,-27,68,.
COC(=O)C1=C(C)N(c2cccc(C)c2)C(=O)/C1=C\c1cccs1,-14,7,8,-52
Cc1ccc(Cn2ncc3c(N4CCN(c5ccc(C)cc5)CC4)ncnc32)cc1,-5,8,16,.
